# Reference: PubChem BioAssay AID1906 (The Scripps Research Institute Molecular Screening Center, 2009)
# Out of some 300,000 compounds screened, about 1,500 (0.5%) were called active.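 How the source made its calls: active means inhibition above the mean of all tested compounds plus 3 SD, set per screening campaign (cut at about 17% in these data); inactive means the rest.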 Shown is part of a subset that was picked to be rich in actives.
# Test system: cathepsin L1 (Fasciola hepatica)
# Assay: Fasciola hepatica cathepsin L1 inhibitors, primary screen, counter-screen for PFM18AAP inhibitor project, biochemical, QFRET, fluorogenic peptide substrate (AID 1906);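 further: 0% = plate median of test compound wells and 100% = 1 µM Z-Phe-Ala-diazomethylketone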
# Conditions: recombinant F. hepatica cathepsin L1, Z-Leu-Arg-MCA fluorescence; at 5.96 µM; stronger effect = higher value
row,Compound,inhibition
1,Cc1cccc(-n2c(C)cc(/C=N/NC(N)=S)c2C)c1,35.5% (active)
2,Cn1nccc1NC(=O)Nc1ccc(OC(F)(F)F)cc1,19.4% (active)
3,Cc1ccc2cc(C)c(N3CCC(C)CC3)nc2c1,-2.83% (inactive)
4,COc1ccc(CCNC(=O)C(=O)NCC2CCCN2S(=O)(=O)c2cccs2)cc1OC (stereo unspecified),-2.2% (inactive)
5,Cc1c(C=O)c2ccccc2n1CCOc1ccccc1,1.89% (inactive)
6,Cc1ccc2oc(=O)c3cnn(CC(=O)N4CCCCCC4)c3c2c1,-4.76% (inactive)
7,NC(=O)COc1ccccc1C(=O)NC12CC3CC(CC(C3)C1)C2,-1.07% (inactive)
8,CCOc1cc(N2CCOCC2)c(OCC)cc1NC(=O)COc1cccc2cccnc12,-0.24% (inactive)
9,COc1cc(OC)nc(N/N=C(\c2ccccc2)c2ccncc2)n1,1.22% (inactive)
10,CC(Oc1ccc(F)cc1)C(=O)Nc1ccccc1C(=O)NC1CC1 (stereo unspecified),-1.06% (inactive)
11,CC(C(=O)NCCc1ccc(S(N)(=O)=O)cc1)N1C(=O)CC(C)(C)Sc2ccccc21 (stereo unspecified),3.12% (inactive)
12,CCn1cc(C(=O)N2CCN(Cc3ccc4c(c3)OCO4)CC2)c2cc(OC)c(OC)cc2c1=O,7.48% (inactive)
13,Cc1cnc(C(=O)Oc2cccc(Cl)c2Cl)cn1,-0.8% (inactive)
14,CCOC(=O)C(C)n1cnc2scc(-c3ccc(C)c(C)c3)c2c1=O (stereo unspecified),3.75% (inactive)
15,COc1cc(OC)c(C2=NOC(C(=O)Nc3c(C)n(C)n(-c4ccccc4)c3=O)C2)cc1Cl (stereo unspecified),4.46% (inactive)
16,CN(CC(=O)Nc1cccc(F)c1)C(=O)C1CSC2(C)CCC(=O)N12 (stereo unspecified),-4.97% (inactive)
17,C=CCn1c(SCc2csc(C)n2)nc2scc(-c3ccc(C)o3)c2c1=O,1.45% (inactive)
18,COc1ccc(COC(=O)NC(C(=O)O)c2ccccc2)cc1 (stereo unspecified),0.08% (inactive)
19,CCOc1cc(NC(=O)CCl)c(OCC)cc1NC(C)=O,83.7% (active)
20,Cc1nn(CC(=O)NC2CCCCC2)c(=O)c2cccn12,-0.36% (inactive)
21,CCCc1nnc(SCC(=O)Nc2ccc(C(=O)OCC)cc2)o1,22.8% (active)
22,CCn1c(SCC(=O)NC2=NCCS2)nnc1C(C)NC(=O)c1ccccc1F (stereo unspecified),-7.21% (inactive)
23,CC(C)C[C@H](NC(=O)[C@@H]1O[C@H]1C(=O)O)C(=O)NCCCCN=C(N)N,112% (active)

row,Compound,inhibition
1,O=C(NCCC1CCCCN1S(=O)(=O)c1cccs1)C(=O)Nc1ccc(F)cc1F (stereo unspecified),2.68% (inactive)
2,Cc1ccc(NC(=S)Nc2ncccc2C)c(C)c1,-0.91% (inactive)
3,Cc1ncn(C23CC4CC(CC(O)(C4)C2)C3)n1,23.6% (active)
4,O=C(O)CC1(CC(=O)Nc2cccc(C(F)(F)F)c2)CCCC1,-5.07% (inactive)
5,COc1ccc(Cl)cc1NC(=O)c1cccc(N2C(=O)C3CC=CCC3C2=O)c1 (stereo unspecified),0.1% (inactive)
6,O=C1c2ccccc2-c2ncnc3c(N4CCOCC4)cc(N4CCOCC4)c1c23,3.65% (inactive)
7,Cc1cc(C)c(C#N)c(SCC(=O)Nc2ccccc2)n1,39.5% (active)
8,COc1ccc(NC(=O)NCCN2CCN(c3ccc(C)cc3)CC2)c(Cl)c1,2.74% (inactive)
9,Cc1ccc(Cl)c(NC(=O)CN2CCN(C=O)CC2)c1,-5.16% (inactive)
10,CN(C)c1nc(NN)nc(Nc2ccc(F)cc2)n1,11% (inactive)
11,COc1cccc(NC(=O)CN(C)CC(=O)Nc2ccc3c(c2)CCC3)c1,0.04% (inactive)
12,CCc1noc(C)c1C(=O)NNC(=O)c1ccc(F)cc1,18.8% (active)
13,COc1cccc(N(C(=O)C2COc3ccccc3O2)C(C(=O)NC2CCCCC2)c2ccc(O)cc2)c1 (stereo unspecified),4.68% (inactive)
14,Cc1ccc(SCC(=O)Nc2nncs2)cc1,-3.07% (inactive)
15,Cc1ccc(-c2nnc(C)c(N3CC(C)OC(C)C3)n2)cc1 (stereo unspecified),1.07% (inactive)
16,[2H]C(CCOS(N)(=O)=O)c1ccccc1 (stereo unspecified),1.8% (inactive)
17,O=C(N/N=C/c1ccc([N+](=O)[O-])o1)c1cn(-c2ccccc2)nc1-c1ccc(F)cc1,1.54% (inactive)
18,O=C(COC(=O)c1cc(S(=O)(=O)N2CCCCC2)ccc1Cl)NCc1ccco1,-8.1% (inactive)
19,CCn1cc(C(=O)N2CCN(C3CCCCC3)CC2)c2cc(OC)c(OC)cc2c1=O,20.3% (active)
20,COC(=O)c1ccc(NC(=O)C23CC4CC(C2)CC(n2cnc(Cl)n2)(C4)C3)cc1,0.89% (inactive)
21,O=C(NCc1ccco1)/C(=C/c1ccco1)NC(=O)c1ccccc1,8.99% (inactive)
22,Cc1cc(CNC(=O)C2CCC(=O)N(CCc3ccc(Cl)cc3)C2)no1 (stereo unspecified),1.95% (inactive)
23,O=C1CSC(=S)N1c1ccc(O)cc1,2.41% (inactive)

row,Compound,inhibition
1,O=C(OCN1C(=O)c2ccccc2C1=O)/C(=C\c1ccco1)NC(=O)c1ccccc1,83.3% (active)
2,CCCCC(=O)Nc1nnc(S(=O)(=O)N(C)Cc2ccco2)s1,-1.17% (inactive)
3,Cc1ccc(C2Nc3ccccc3C(=O)N2CCN2CCNC2=O)cc1 (stereo unspecified),28.6% (active)
4,CC(Sc1nc2cc(Cl)ccc2s1)C(=O)Nc1ccc2c(c1)OCO2 (stereo unspecified),-3.27% (inactive)
5,CCCCCCCNC(=O)C1(CC2CC(c3cccc(Br)c3)=NO2)CCN(C(=O)c2cc(OCC)c(OCC)c(OCC)c2)CC1 (stereo unspecified),30% (active)
6,CC(=O)c1ccccc1NC(=O)CC1(CC(=O)O)CCCCC1,2.79% (inactive)
7,CS(=O)(=O)n1nc(-c2ccccc2)nc1NCc1ccco1,0.56% (inactive)
8,CCOCCCNc1c(CC)c(C)c(C#N)c2nc3ccccc3n12,2.01% (inactive)
9,Nc1c(Cl)cc(-c2csc(N3CCCC3c3nc4cc(Cl)c(Cl)cc4n3CCOCCO)n2)cc1Cl (stereo unspecified),1.62% (inactive)
10,C#CCOCCOCCOCCNc1nc(N2CCN(C(=O)C([C@@H](C)CC)n3cc(C(N)COC(=O)C(F)(F)F)nn3)CC2)nc(N2CCN(C(=O)[C@H](Cc3ccc(O)cc3)n3cc(C(N)[C@H](C)CC)nn3)CC2)n1 (stereo partly specified),-2.06% (inactive)
11,CC[N+](C)(CC)CCC[n+]1c(-c2ccccc2)c2cc(N)ccc2c2ccc(N)cc21,108% (active)
12,COc1ccc(C=C(C#N)C#N)c(CSc2ccccn2)c1,-4.15% (inactive)
13,COc1ccccc1C(CNC(=O)c1cccc(NS(=O)(=O)c2ccc(Br)cc2)c1)N(C)C (stereo unspecified),4.17% (inactive)
14,CN(c1ccccc1)S(=O)(=O)c1ccc2[nH]c(=O)[nH]c2c1,-6.38% (inactive)
15,Cc1ccc(OCCNC(=O)CCNS(=O)(=O)c2ccc(Br)cc2)cc1,0.55% (inactive)
16,CCOc1cc(/C=C/c2nc3ccccc3c(=O)[nH]2)cc(Br)c1OC,4.32% (inactive)
17,CCc1c(C)nc(SCC(=O)NC2CCCC2)[nH]c1=O,0.66% (inactive)
18,C/C(=N\NC(N)=S)c1ccncc1,3.21% (inactive)
19,COc1ccc(F)cc1S(=O)(=O)NCC(c1ccc2c(c1)OCO2)N1CCN(C)CC1 (stereo unspecified),4.62% (inactive)
20,Cc1cc(C)cc(NC(=O)COc2coc(CN3CCN(c4ccccc4)CC3)cc2=O)c1,-0.61% (inactive)
21,Cc1ccc(Nc2c(F)c(F)c(F)c(F)c2C(=O)O)c(C)c1,-4.87% (inactive)
22,NC(=O)C1CCN(C(=O)/C(=C/c2ccco2)NC(=O)c2ccccc2)CC1,3.81% (inactive)
23,O=C(NCc1ccccc1Cl)C1CCCN1S(=O)(=O)c1ccc(F)cc1 (stereo unspecified),-1.27% (inactive)

row,Compound,inhibition
1,CN(C)C(CNC(=O)c1cccc(S(=O)(=O)Nc2ccc(Br)cc2)c1)c1ccco1 (stereo unspecified),-0.56% (inactive)
2,COc1ccc(CCNC(=O)COC(=O)C2CCCCC2)cc1,-2.54% (inactive)
3,CC1(C)NC(=O)N(CCCCSc2ccc(Cl)cc2)C1=O,3.34% (inactive)
4,CN(Cc1ccccc1)C(=O)CSc1nc2ccccc2[nH]1,2.91% (inactive)
5,CN(C)C(CNC(=O)c1cccc(C#N)c1)c1ccco1 (stereo unspecified),22.2% (active)
6,Cc1ccc(C(=O)COC(=O)CCN2C(=O)C3C4CCC(C4)C3C2=O)cc1C (stereo unspecified),8.56% (inactive)
7,COc1ccc(-n2nc(C(=O)NCC(=O)N3CCN(c4ccccc4OC)CC3)c3ccccc3c2=O)c(OC)c1,0.09% (inactive)
8,Cc1onc(-c2ccccc2)c1C(=O)NNC(=S)NC(=O)c1ccc(F)cc1,6.16% (inactive)
9,NC(=O)c1ccsc1NC(=O)COC(=O)Cc1n[nH]c(=O)c2ccccc12,2.85% (inactive)
10,O=c1c([N+](=O)[O-])cccn1Cc1ccc(F)cc1Cl,-4.32% (inactive)
11,O=C1C(Cl)=C(N2CCOCC2)C(=O)N1c1ccccc1,42.9% (active)
12,CC(=O)NN1C(=O)c2ccccc2NC1c1ccccc1 (stereo unspecified),0.11% (inactive)
13,CCN(C(=O)CN1CCN(Cc2ccccc2)CC1)c1c(N)n(Cc2ccccc2)c(=O)[nH]c1=O,-1.57% (inactive)
14,CCCOC(=O)Cc1c(O)c2ccccc2[nH]c1=O,46.3% (active)
15,COc1ccc(CCNC(=O)Cc2ccc(C)cc2)cc1OC,2.87% (inactive)
16,Cc1ccc(-n2c(C)cc(/C=N\NC(=O)CC(=O)NC(C)C)c2C)cc1,-0.88% (inactive)
17,CC(=O)c1cccc(NC(=O)C2CCCN(S(=O)(=O)c3cccc4nonc34)C2)c1 (stereo unspecified),4.35% (inactive)
18,O=c1[nH]c(/C=C/c2cccc(Br)c2)nc2ccccc12,49.9% (active)
19,CCC(=O)Nc1nc(OC)cc(OC)n1,3.53% (inactive)
20,COc1ccccc1CCNC(=O)C(=O)NCCC1CCCCN1S(=O)(=O)c1cccs1 (stereo unspecified),17.3% (active)
21,CCSc1nc2c(c(=O)[nH]1)C(c1cccnc1)C(C(=O)OC(C)C)=C(C)N2 (stereo unspecified),4.8% (inactive)
22,CCC(C)N1CC(=O)N2Cc3[nH]c4ccccc4c3C[C@H]2C1=O (stereo partly specified),5.23% (inactive)
